Growth data for 17 compounds are collected here from PubChem BioAssay (NCI).

Among the test systems are T-47D breast; BT-549 breast; MDA-MB-435 melanoma; SW-620 colon; MCF7 breast; HCT-116 colon; HCC-2998 colon; KM12 colon.
Test in all cases: NCI-60 one-dose screen, 48 h (100 = growth as untreated, 0 = no growth, -100 = all killed)
What all share (details): 10 µM

The structures appear in SMILES notation. About 83,000 compounds went through this panel and 20% of them were active in at least one assay; those are over-represented in the sample as a whole.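 96-well plates, one dose, 48 hours. Percent growth reported; active if below 10.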 Unmarked numbers belong to inactive results. Active and inactive are the calls of the source.

As for `O=C(Nc1ccc(OS(=O)(=O)c2ccccc2)cc1)C1CCCCC1`, the growth is 85.4% with T-47D breast; 84% in the assay with BT-549 breast; 100% with MDA-MB-435 melanoma; 102% with SW-620 colon; 97% in the assay with MCF7 breast; 72.1% in the assay with HCT-116 colon. Also, the growth with HCC-2998 colon is 92.4%; in the assay with KM12 colon it was 88.5%.

Take `Cc1c2cnccc2c(C)c2c1c1cc(O)ccc1n2C(C)C`: the growth was 3.1% (active) in the assay with T-47D breast; -2.72% (active) in the assay on BT-549 breast; 8.19% (active) in the assay with MDA-MB-435 melanoma; 2.58% (active) with SW-620 colon; -3.2% (active) with MCF7 breast; -49.4% (active) with HCT-116 colon. The growth with HCC-2998 colon was 20.8%; with KM12 colon it was 3.74% (active).

Turning to `COc1cc(-c2nc3ccccc3o2)cc(CN2CCCCC2)c1O`, the growth in the assay with T-47D breast is 86.6%; with BT-549 breast it was 67.2%; in the assay with MDA-MB-435 melanoma it was -79.9% (active); in the assay with SW-620 colon, 64.6%; in the assay on MCF7 breast, 50.8%; in the assay on HCT-116 colon, 57.2%. For the same compound, the growth is 97.7% in the assay with HCC-2998 colon and 44.9% in the assay on KM12 colon.

In the case of `COc1ccc(-c2nn(-c3cccc(Cl)c3)cc2-c2c(C#N)c(=O)n3[nH]c(-c4ccccc4)nc3c2C#N)cc1`, the growth is 73.9% with T-47D breast; 84.4% in the assay with BT-549 breast; 91.1% with MDA-MB-435 melanoma; 108% in the assay with SW-620 colon; 63.4% with MCF7 breast; 87.3% with HCT-116 colon. For the same compound, the results for the growth with HCC-2998 colon and with KM12 colon were 108% and 94%, respectively.

As to `C[C@@H](C[C@H](CCO)c1ccccc1)c1ccc2ccccc2c1`, the growth is -58.3% (active) in the assay with T-47D breast; -86.1% (active) with BT-549 breast; -75.3% (active) in the assay with MDA-MB-435 melanoma; -26.5% (active) in the assay on SW-620 colon; -63% (active) with MCF7 breast; -94.3% (active) in the assay with HCT-116 colon. Moreover, the growth in the assay on HCC-2998 colon is -82.9% (active); in the assay on KM12 colon it was -42.3% (active).

With `CC(C)(C)OC(=O)CC(S(=O)(=O)c1ccccc1)S(=O)(=O)c1ccccc1`, the growth is 67.1% in the assay with T-47D breast; 108% in the assay on BT-549 breast; 100% in the assay with MDA-MB-435 melanoma; -63.9% (active) with SW-620 colon; 97% in the assay with MCF7 breast; 82.5% in the assay on HCT-116 colon. Besides, the growth in the assay on HCC-2998 colon was 106%; in the assay with KM12 colon, 99.6%.

`Cc1c[nH]c(=O)n(Cc2nnc(CCC(=O)c3nc4ccccc4[nH]3)o2)c1=O`: the growth in the assay with T-47D breast is 34.3%; with BT-549 breast it was 18.9%; in the assay on MDA-MB-435 melanoma it was -45.8% (active); in the assay with SW-620 colon, 28.9%; with MCF7 breast it was 9.44% (active); in the assay on HCT-116 colon it was 6.25% (active). Besides, the growth is -27.9% (active) in the assay on HCC-2998 colon and 4.98% (active) in the assay with KM12 colon.

With `N#Cc1c(-c2ccc(Cl)cc2)csc1NC(=O)Nc1ccc(Cl)c(C(F)(F)F)c1`, the growth with T-47D breast was -17.7% (active); in the assay on BT-549 breast, 6.57% (active); in the assay on MDA-MB-435 melanoma, 26%; in the assay on SW-620 colon, 11.1%; in the assay on MCF7 breast, 3.1% (active); with HCT-116 colon it was -14.7% (active). The growth in the assay on HCC-2998 colon is 19.8%; with KM12 colon, 10.4%.

For `COc1ccc(C(=O)CSc2nc(-c3cc(OC)ccc3OC)cc(-c3ccc(OC)cc3)c2C#N)cc1`, the growth was 85.7% in the assay with T-47D breast; 89.9% in the assay on BT-549 breast; 100% with MDA-MB-435 melanoma; 110% in the assay on SW-620 colon; 101% with MCF7 breast; 94% with HCT-116 colon. Moreover, the growth in the assay on HCC-2998 colon was 108%; in the assay on KM12 colon, 92.1%.

`CCCCc1oc2ccccc2c1C(=O)c1cc(I)c(OCCN(CC)CC)c(I)c1`: the growth in the assay with T-47D breast was 7% (active); in the assay on BT-549 breast it was -50% (active); in the assay on MDA-MB-435 melanoma, -56.2% (active); in the assay on SW-620 colon it was -96.3% (active); in the assay on MCF7 breast, -67% (active); in the assay on HCT-116 colon it was -61.4% (active). Moreover, the growth in the assay on HCC-2998 colon is -88.5% (active); with KM12 colon, -47.6% (active).

Consider `CCCCN(CCCC)C(=O)[C@H](CC)[C@@H]1CC[C@@H](C)[C@@H]([C@H](C)[C@@H](O)[C@@H](C)C(=O)[C@H](CC)C2O[C@]3(C=C[C@@H](O)[C@]4(CC[C@@](C)([C@H]5CC[C@](O)(CC)[C@H](C)O5)O4)O3)[C@H](C)C[C@@H]2C)O1` (stereo partly specified), for which the growth in the assay with T-47D breast was 5.04% (active); in the assay with BT-549 breast it was 8.46% (active); with MDA-MB-435 melanoma it was 4.48% (active); in the assay with SW-620 colon, 9.41% (active); with MCF7 breast, -14.1% (active); in the assay with HCT-116 colon it was 2.55% (active). Also, the growth was 2.49% (active) in the assay on HCC-2998 colon and 20.6% in the assay on KM12 colon.

With `O=C(Nc1ccccc1)Nc1ncnc2c1ncn2-c1ccccc1`, the growth is 51.3% in the assay on T-47D breast; 89.4% with BT-549 breast; 84.8% in the assay on MDA-MB-435 melanoma; 94% in the assay with SW-620 colon; 78.9% with MCF7 breast; 29.2% with HCT-116 colon. In addition, the growth with HCC-2998 colon was 92.6%; with KM12 colon it was 87.4%.

In the case of `C/C(=N\O)c1ccc(NC(=O)CSc2nnc(-c3ccccc3)n2-c2ccccc2)cc1`, the growth in the assay on T-47D breast is 79.6%; in the assay on BT-549 breast, 20.9%; in the assay with MDA-MB-435 melanoma it was 100%; with SW-620 colon it was 83.1%; with MCF7 breast, 104%; in the assay with HCT-116 colon it was 28.6%. The growth is 91.1% in the assay with HCC-2998 colon and 73.3% in the assay with KM12 colon.

`CS(=O)(=O)c1nccc(-c2c(-c3ccc(OCCc4ccccc4)cc3)nc3sccn23)n1`: the growth in the assay with T-47D breast is 91.3%; in the assay with BT-549 breast, 110%; in the assay with MDA-MB-435 melanoma, 96%; with SW-620 colon it was 93.7%; in the assay with MCF7 breast, 66.1%; in the assay on HCT-116 colon, 99.6%. Moreover, the growth in the assay with HCC-2998 colon and in the assay with KM12 colon was 106% each time.

As for `Cc1cn(-c2cccc(NC(=O)c3ccc(C)c(Nc4nccc(-c5cccnc5)n4)c3)c2)cn1`, the growth in the assay on T-47D breast was 46%; in the assay on BT-549 breast, -39.4% (active); with MDA-MB-435 melanoma, -27.8% (active); in the assay on SW-620 colon, 20.2%; with MCF7 breast it was -24.6% (active); with HCT-116 colon, -87.4% (active). The growth is 41.7% in the assay with HCC-2998 colon and -94.9% (active) in the assay on KM12 colon.

Take `CCc1ccc(-c2ccc(-n3nc(C)c4c(N)nc(Cc5ccccc5)nc43)cc2)cc1`: the growth in the assay with T-47D breast is 49.7%; with BT-549 breast, 72%; in the assay with MDA-MB-435 melanoma it was 82.7%; with SW-620 colon, 77.8%; with MCF7 breast, 58.1%; in the assay with HCT-116 colon it was 59.1%. Besides, the growth in the assay on HCC-2998 colon is 23.7%; in the assay on KM12 colon it was 53.5%.

Turning to `COc1ccc(/C(=N\N)C(=O)c2ccccc2)cc1` (tested in a mixture with another compound), the growth in the assay on T-47D breast is 83.7%; with BT-549 breast, 108%; in the assay on MDA-MB-435 melanoma, 92.7%; with SW-620 colon it was 107%; in the assay with MCF7 breast it was 92.4%; with HCT-116 colon it was 103%. Moreover, the growth in the assay with HCC-2998 colon was 98.1%; in the assay on KM12 colon, 102%.
